# Experimental data taken from PubChem BioAssay AID371 (SRMLSC, 2006).
# Hit rate of the full screen: of about 3,300 compounds, about 280 (8.5%) were called active. This excerpt belongs to a sample that is enriched for actives. A number with no mark means an inactive call.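 How the source made its calls: active means mean growth inhibition over the two runs of 50% or more; inactive means mean growth inhibition under 50%.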
# Assay: A549 NSCLC cell proliferation inhibitors – ATP luminescence, human non-small cell lung line, primary screen (AID 371);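 further: compound exposure lasted 72 h before the ATP read; 0% = untreated cell signal and 100% = no luminescence left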
# Conditions: at 10 µM, stronger effect = higher value
row,Structure (SMILES),growth inhibition
1,CCOC(=O)COn1c(=O)c(-c2ccc(OC)c(OC)c2)[n+]([O-])c2ccccc21,4.28%
2,CC(=O)Oc1cccc2c1C(=O)c1c(OC(C)=O)cc(C(=O)O)cc1C2=O,57.8% (active)
3,Cc1cccc(-c2nc(C#N)c(NC3CCCCC3)o2)c1,34.3%
4,Cn1c(=O)c2c(nc(NCc3ccc4c(c3)OCO4)n2Cc2ccccc2)n(C)c1=O,67.4% (active)
5,Cc1nc(SCC(=O)Nc2ccc3c(c2)OCO3)c(C#N)c2c1CCCC2,18.5%
6,CNCCC=C1c2ccccc2CCc2ccccc21,79.8% (active)
7,COc1ccc(OC)c2c(N)c(C#N)c(C(F)(F)C(F)(F)F)nc12,2.04%
8,Cc1nn(C)cc1C1C2=C(CC(C)(C)CC2=O)OC2=C1C(=O)CC(C)(C)C2,1.38%
9,Cc1c(NC(=O)C(CC(=O)O)NCc2ccco2)c(=O)n(-c2ccccc2)n1C (configuration not stated),5.55%
10,COc1ccc(-c2onc(C)c2-c2ccccc2)c(O)c1,52.1% (active)
11,C=C1C2(C(=O)Nc3nccs3)CCC(C2)C1(C)C (configuration not stated),5.39%
12,CC1(C)CC(=O)C2=C(C1)OC(N)=C(C#N)C2C1C=CCCC1 (configuration not stated),5.77%
13,CN(C)c1nc(OCCOC(=O)Nc2ccc(Cl)cc2Cl)nc(N(C)C)n1,25.3%
14,Cn1c(=O)c2c(nc(NCc3ccco3)n2Cc2ccccc2Cl)n(C)c1=O,2.6%
15,O=c1[nH]c(=O)n([C@H]2C[C@H](O)[C@@H](CO)O2)cc1F,71% (active)
16,O=C1CC(N(O)C2CC(=O)N(Cc3ccccc3)C2=O)C(=O)N1Cc1ccccc1 (configuration not stated),9.01%
17,CCOC(=O)CSC1=C(C#N)C(c2ccc3c(c2)OCO3)CC(=O)N1 (configuration not stated),49.8%
18,CC(=O)C(=[N+]=[N-])C(=O)NCc1ccccc1,-2.8%
19,Cc1ccc(OCC(=O)N2CCC(N3CCCCCC3)CC2)cc1,0.02%
20,CC(=O)Nn1cnc2c(c1=O)C1(CCCC1)Cc1ccccc1-2,16.8%
21,CCN(CC)CCCN1C(=O)C(=O)/C(=C(/O)c2ccc3c(c2)CC(C)O3)C1c1cccnc1 (configuration not stated),1.89%

row,Structure (SMILES),growth inhibition
1,Cn1c(=O)n(Cc2ccccc2)c(=O)c2c1nc(NCC1CCCO1)n2Cc1ccccc1 (configuration not stated),45.3%
2,COc1ccc(/C(O)=C2\C(=O)C(=O)N(c3cc(C)on3)C2c2ccccc2OC)cc1 (configuration not stated),-10.7%
3,Cc1cc(N/C=C/C(=O)c2cccc3ccccc23)no1,40.5%
4,CCCCC(=O)C1CCN(Cc2ccccc2)CC1,-7.27%
5,CCOC(=O)c1ccc(NCC(O)COc2ccccc2)cc1 (configuration not stated),31.1%
6,O=CNC(=O)c1ccccc1C(=O)O,-1.48%
7,CC(=O)O[C@]1(C(C)=O)CC[C@H]2[C@@H]3C=C(Cl)C4=CC(=O)CC[C@]4(C)[C@H]3CC[C@@]21C,52.6% (active)
8,N#Cc1ccc(-c2cccnc2)nc1SCC(=O)Nc1sc2c(c1C#N)CCC2,14.6%
9,CC1(C)Cc2c(C#N)c(NCC3CCCO3)nc(-c3ccco3)c2CO1 (configuration not stated),11%
10,CC(C)OC(=O)C(C#N)c1nc2ccccc2nc1N1CCN(Cc2ccc3c(c2)OCO3)CC1 (configuration not stated),3.13%
11,Cc1cccc(CN2CCN(C(c3ccccc3)c3ccc(Cl)cc3)CC2)c1 (configuration not stated),3.35%
12,CCOC(=O)C1=C(C)NC(C)=C(C(=O)OC)C1c1cccc(Cl)c1Cl (configuration not stated),79.5% (active)
13,CCCSc1ccc2nc(NC(=O)OC)[nH]c2c1,53.2% (active)
14,O=C1C2ON(c3ccccc3)C(c3ccncc3)C2C(=O)N1c1ccccc1 (configuration not stated),-3.79%
15,Nc1c(C(=O)NCc2ccco2)sc2nc(N3CCOCC3)c3c(c12)CCCC3,18.2%
16,OCCOCCN1CCN(C(c2ccccc2)c2ccc(Cl)cc2)CC1 (configuration not stated),1.66%
17,CCOC(=O)C1CCN(c2nc3ccccc3nc2C(C#N)C(=O)NCCc2ccccc2)CC1 (configuration not stated),30.8%
18,CC(C)(C)C1=Nn2c(nnc2-c2ccco2)SC1,2.63%
19,c1ccc(-n2c(Cc3cccnc3)nc3cnccc32)cc1,-4.36%
20,O=C(O)c1cc(O)c2c(c1)C(=O)c1cccc(O)c1C2=O,59.2% (active)
21,N#Cc1c(-c2ccccc2Cl)cc(C2CC2)nc1N,11.8%

row,Structure (SMILES),growth inhibition
1,Cc1ccc(S(=O)(=O)/C(C#N)=C/c2c(N3CCN(C)CC3)nc3c(C)cccn3c2=O)cc1,-1.01%
2,CCCCCCCCNC(C)C(O)c1ccc(SC(C)C)cc1 (configuration not stated),92.4% (active)
3,COc1ccc(C2(CN(C(C)=O)C(C)=O)CCCC2)cc1OC,9.44%
4,Cc1nc(N2CCN(Cc3ccccc3)CC2)c(C#N)c2c1COC(C)(C)C2,17.5%
5,CCOc1ccc2c(C)nc(NC3=NC(C)(C)C=C(C)N3)nc2c1,72% (active)
6,Cn1c(=O)[nH]c(=O)c2c1nc(Br)n2CCSc1ncccn1,4.37%
7,CCOc1ccc(C2/C(=C(/O)c3ccc(OC)cc3)C(=O)C(=O)N2c2cc(C)on2)cc1OC (configuration not stated),-9.53%
8,CN(Cc1ccccc1)c1ncnc2ccc(Br)cc12,55.5% (active)
9,NC(=O)C1CCN(CCC(=O)Nc2ccc(Br)cc2)CC1,7.48%
10,O=c1[nH]c(CN2CCCCC2)nc2c1C1(CCCCC1)Cc1ccccc1-2,-4.24%
11,CCCCOc1ccc(-c2nnc(N)s2)cc1,21.4%
12,CCCSc1nnc2n(C)c(=O)c3c4c(sc3n12)CCC4,20.4%
13,CN(C)CC(O)COc1cccc(OCC(O)CN(C)C)c1 (configuration not stated),2.88%
14,NC(=O)C(c1ccccc1)C1CCCC1 (configuration not stated),2%
15,Oc1ccc(/C=C/c2cc(O)cc(O)c2)cc1,63.9% (active)
16,CCOC(=O)C1=C(C)NC(SCC(=O)Nc2nc(C)cs2)=C(C#N)C1c1cccs1 (configuration not stated),86.8% (active)
17,COc1cc(C2C(C(C)=O)=C(O)C(=O)N2c2ccc(Br)cn2)ccc1O (configuration not stated),3.52%
18,Cc1nnc2n(-c3ccccc3)c(=O)c3c4c(sc3n12)COC(C)(C)C4,-0.59%
19,Cc1cccc2c1NC(C)CC2C (configuration not stated),0.83%
20,COc1ccc(NC(=O)CSC2=C(C#N)C(c3ccco3)C3=C(CCCC3=O)N2)c(OC)c1 (configuration not stated),10.5%
